Results: PubChem BioAssay AID1159580 (chemical genetic matrix, 2015)
Several values for one entry are separate records, joined by “and”; a condition that tells them apart may be missing. Identical values can stand only once. Screen size: about 5,500 compounds; about 2,000 (36%) were called active. About 18% were inconclusive and are not listed. Cut-off read from the data, not from the text of the source: active = normalized growth mostly below about 0.91 (no sharp cut-off); inconclusive = no clear call, values can overlap the other calls; inactive = mostly above about 0.92. This is one part of the list.

Test: chemical genetic growth profiling, strain panel (AID 1159580);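 note: tested at 20 µM; growth read once vehicle control cultures reached saturation at 30 °C; 1 = growth at the plate median or of vehicle wells; lower values mean less growth of the strain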
Details: S. cerevisiae deletion strains, growth OD

Measured: normalized growth

CCN(CC)CCOC(=O)C(Cc1cccc2ccccc12)CC1CCCO1 (stereo not given)
inactive: locus YAL013W, strain DEP1, hits give low values 1.03 | locus YAL021C, strain ccr4, hits give low values 1 | locus YAL026C, strain drs2, hits give low values 1.01 | locus YAL030W, strain snc1, hits give low values 0.998 | locus YBL061C, strain skt5, hits give low values 1.01 | locus YBR009C, strain hhf1, hits give low values 1.01 | locus YBR021W, strain FUR4, hits give low values 1.02 | locus YBR023C, strain chs3, hits give low values 1.01 | locus YBR171W, strain sec66, hits give low values 1.02 | locus YBR229C, strain ROT2, hits give low values 1 | locus YBR231C, strain swc5, hits give low values 0.995 | locus YBR279W, strain paf1, hits give low values 1.01 | locus YCL011C, strain gbp2, hits give low values 1.01 | locus YCL016C, strain dcc1, hits give low values 1.01 | locus YCL029C, strain bik1, hits give low values 1.01 | locus YCL061C, strain MRC1, hits give low values 1.01 | locus YCL069W, strain vba3, hits give low values 1.01 | locus YCR088W, strain abp1, hits give low values 1 | locus YDL005C, strain med2, hits give low values 1.01 | locus YDL035C, strain GPR1, hits give low values 1.02 | locus YDL040C, strain nat1, hits give low values 1.01 | locus YDL074C, strain BRE1, hits give low values 1.02 | locus YDL101C, strain DUN1, hits give low values 1 | locus YDL134C, strain PPH21, hits give low values 1.01 | locus YDL185W, strain tfp1, hits give low values 1.01 | locus YDL192W, strain arf1, hits give low values 1.01 | locus YDR001C, strain nth1, hits give low values 1.01 | locus YDR069C, strain doa4, hits give low values 1.02 | locus YDR101C, strain arx1, hits give low values 1.02 | locus YDR137W, strain rgp1, hits give low values 1.07 | locus YDR159W, strain sac3, hits give low values 1.02 | locus YDR162C, strain NBP2, hits give low values 1.02 | locus YDR195W, strain ref2 0.996 | locus YDR297W, strain sur2, hits give low values 1.01 | locus YDR318W, strain mcm21, hits give low values 1 | locus YDR334W, strain swr1, hits give low values 1.01 | locus YDR335W, strain msn5, hits give low values 1.01 | locus YDR388W, hits give low values 1.01 | locus YDR392W, strain spt3, hits give low values 1.01 | locus YDR502C, strain sam2, hits give low values 1.01 | locus YEL003W, strain gim4, hits give low values 1.01 | locus YEL037C, strain rad23, hits give low values 1.01 | locus YEL061C, strain CIN8 (second series), hits give low values 1.01 | locus YEL061C, strain CIN8, hits give low values 1.01 | locus YER015W, strain faa2, hits give low values 1.01 | locus YER016W, strain bim1, hits give low values 1.01 | locus YER110C, hits give low values 0.99 | locus YER111C, strain swi4, hits give low values 1.01 | locus YER155C, strain BEM2 (second series), hits give low values 1.01 | locus YER155C, strain BEM2, hits give low values 1 | locus YER167W, strain BCK2, hits give low values 1.01 | locus YFR010W, strain ubp6, hits give low values 1.02 | locus YGL078C, strain dbp3, hits give low values 1.02 | locus YGL086W, strain mad1, hits give low values 1.01 | locus YGL167C, strain pmr1, hits give low values 1.01 | locus YGL173C, strain kem1, hits give low values 1.01 | locus YGL227W, strain vid30, hits give low values 1 | locus YGL240W, strain doc1, hits give low values 1.01 | locus YGL248W, strain PDE1, hits give low values 1.01 | locus YGL253W, strain hxk2, hits give low values 1.01 | locus YGR078C, strain PAC10, hits give low values 1.03 | locus YGR135W, strain pre9, hits give low values 0.998 | locus YGR252W, strain gcn5, hits give low values 1.02 | locus YHR013C, strain ard1, hits give low values 1.01 | locus YHR027C, strain rpn1, hits give low values 1.01 | locus YHR030C, strain SLT2, hits give low values 1.01 and 0.997 | locus YHR079C, strain IRE1 (second series), hits give low values 1 | locus YHR079C, strain IRE1, hits give low values 0.985 | locus YHR094C, strain hxt1, hits give low values 0.997 | locus YHR129C, strain ARP1, hits give low values 1.01 | locus YHR142W, strain chs7, hits give low values 1.02 | locus YHR200W, strain rpn10, hits give low values 1.01 | locus YIL066C, strain RNR3, hits give low values 1.03 | locus YIL073C, strain SPO22, hits give low values 1.08 | locus YIL125W, strain kgd1, hits give low values 1 | locus YIR030C, strain dcg1, hits give low values 1.01 | locus YJL092W, strain hpr5, hits give low values 1.01 | locus YJL095W, strain BCK1 (second series), hits give low values 1 | locus YJL095W, strain BCK1, hits give low values 1.03 and 0.993 | locus YJL115W, strain asf1, hits give low values 1 | locus YJL129C, strain trk1, hits give low values 0.998 | locus YJL134W, strain LCB3, hits give low values 1 | locus YJL154C, strain vps35, hits give low values 1.01 | locus YJL164C, strain tpk1, hits give low values 1.01 | locus YJL166W, strain qcr8, hits give low values 1 | locus YJL168C, strain set2, hits give low values 0.998 | locus YJL187C, strain SWE1 (second series), hits give low values 1.02 | locus YJL187C, strain SWE1, hits give low values 1.01 | locus YJR043C, strain POL32, hits give low values 1.02 | locus YJR066W, strain TOR1, hits give low values 0.95 | locus YKL009W, strain mrt4, hits give low values 0.989 | locus YKL068W, hits give low values 1 | locus YKL085W, strain MDH1 (second series), hits give low values 1 | locus YKL085W, strain MDH1, hits give low values 1 | locus YKL160W, strain elf1, hits give low values 1 | locus YKR001C, strain vps1, hits give low values 1.01 | locus YKR026C, strain gcn3, hits give low values 1.01 | locus YKR091W, strain srl3, hits give low values 1 | locus YLL001W, strain dnm1, hits give low values 0.999 | locus YLL026W, hits give low values 1 | locus YLL041C, strain sdh2, hits give low values 1.01 | locus YLR027C, strain aat2, hits give low values 1.01 | locus YLR039C, strain RIC1, hits give low values 1.11 | locus YLR058C, strain SHM2, hits give low values 1.01 | locus YLR102C, strain apc9, hits give low values 0.992 | locus YLR113W, strain HOG1, hits give low values 0.986 | locus YLR221C, strain rsa3, hits give low values 1.01 | locus YLR258W, strain gsy2, hits give low values 1 | locus YLR262C, strain YPT6 (second series), hits give low values 1.03 | locus YLR262C, strain YPT6, hits give low values 1.06 | locus YLR268W, strain sec22, hits give low values 1.02 | locus YLR320W, strain mms22, hits give low values 1.03 | locus YLR330W, strain CHS5, hits give low values 1.01 | locus YLR342W, strain FKS1 (second series), hits give low values 1.02 | locus YLR342W, strain FKS1, hits give low values 1.01 | locus YLR357W, strain rsc2, hits give low values 0.998 | locus YLR370C, strain arc18, hits give low values 1.01 | locus YLR371W, strain rom2, hits give low values 1.01 | locus YLR384C, strain iki3, hits give low values 1.02 | locus YLR418C, strain cdc73, hits give low values 1.02 | locus YML016C, strain PPZ1, hits give low values 1 | locus YML032C, strain rad52, hits give low values 1.01 | locus YML120C, strain ndi1, hits give low values 1 | locus YML124C, strain tub3, hits give low values 1 | locus YMR058W, strain fet3, hits give low values 1.01 | locus YMR078C, strain ctf18, hits give low values 1.02 | locus YMR125W, strain sto1, hits give low values 1.01 | locus YMR129W, hits give low values 1.01 | locus YMR205C, strain PFK2, hits give low values 1.02 | locus YMR223W, strain ubp8, hits give low values 1.02 | locus YMR231W, strain pep5, hits give low values 1.02 | locus YMR307W, strain GAS1, hits give low values 0.965 | locus YNL067W, strain RPL9B, hits give low values 1.03 | locus YNL071W, strain lat1, hits give low values 1.01 | locus YNL153C, strain GIM3, hits give low values 1.03 | locus YNL183C, strain NPR1, hits give low values 0.939 | locus YNL209W, strain ssb2, hits give low values 1.02 | locus YNL233W, strain BNI4, hits give low values 1.03 | locus YNL248C, strain rpa49, hits give low values 1.01 | locus YNL250W, strain rad50, hits give low values 1.01 | locus YNL271C, strain bni1, hits give low values 0.998 | locus YNL298W, strain CLA4, hits give low values 0.998 | locus YNL307C, strain MCK1, hits give low values 1.02 | locus YNL322C, strain KRE1 (second series), hits give low values 0.996 | locus YNR049C, strain mso1, hits give low values 0.997 | locus YNR052C, strain pop2, hits give low values 0.993 | locus YOL006C, strain TOP1, hits give low values 1.14 | locus YOL012C, strain htz1 0.825 | locus YOL147C, strain pex11, hits give low values 1 | locus YOR001W, strain rrp6, hits give low values 1.01 | locus YOR061W, strain CKA2, hits give low values 1.01 | locus YOR069W, strain VPS5, hits give low values 1 | locus YOR070C, strain gyp1, hits give low values 1 | locus YOR080W, strain dia2, hits give low values 1 | locus YOR083W, strain WHI5, hits give low values 1.01 | locus YOR106W, strain vam3, hits give low values 0.998 | locus YOR136W, strain idh2, hits give low values 1.01 | locus YOR144C, strain elg1, hits give low values 1 | locus YOR184W, strain ser1, hits give low values 1.01 | locus YOR231W, strain MKK1, hits give low values 0.978 | locus YOR265W, strain rbl2, hits give low values 1 | locus YOR270C, strain vph1, hits give low values 1.03 | locus YOR290C, strain snf2, hits give low values 1 | locus YOR316C, strain cot1, hits give low values 1.01 | locus YPL051W, strain arl3, hits give low values 1 | locus YPL055C, strain LGE1, hits give low values 1.02 | locus YPL078C, strain atp4, hits give low values 1.01 | locus YPL106C, strain sse1, hits give low values 1.01 | locus YPL240C, strain hsp82, hits give low values 1 | locus YPL256C, strain CLN2, hits give low values 0.964 | locus YPR119W, strain clb2, hits give low values 0.996 | locus YPR141C, strain kar3, hits give low values 1.01 | locus YPR163C, strain tif3, hits give low values 1.01 | locus YPR167C, strain met16, hits give low values 1 | strain wtn01, hits give low values 1
